The source of these data is the supplement of paper PMC10646978.

± gives the standard deviation.

For this assay, the system named is RAW-Dual (murine macrophage reporter line). Nature of the assay: NF-kB reporter (SEAP) activity fold change vs agonist alone; higher = enhanced NF-kB activity. The settings on record: modulator concentration 10 µM; agonist: MPLA […]. The procedure, abridged: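 Overnight stimulation with a PRR agonist followed pre-incubation for 1 hour at 37 °C with compound at 10 μM final. This was done in RAW-Dual murine macrophage reporter cells seeded at 50 000 per well in 384-well plates. NF-κB (SEAP, QUANTI-Blue absorbance at 620 nm) and IRF (Lucia luciferase, QUANTI-Luc luminescence) were read from the supernatant. Each reporter's fold change relative to the mean agonist-only control on the same plate was averaged over replicate plates.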
With `C=CCc1ccccc1OCC(O)CNC(C)C.Cl` (configuration not stated), the NF-kB reporter is 1.06 ± 0.072.
Take `COc1ccc(OC)c(S(=O)(=O)NCC2CC(=O)N(c3ccc(Cl)cc3)C2)c1` (configuration not stated): the NF-kB reporter amounted to 0.911 ± 0.052.
`O=[N+]([O-])c1ccc(C=CC=Nc2ccc(-c3nc4ccccc4s3)c(O)c2)cc1`: the NF-kB reporter worked out at 0.971 ± 0.034.
Consider `c1ccc2nc3c(cc(N4CCOCC4)c4ccccc43)nc2c1`, for which the NF-kB reporter was 0.969 ± 0.14.
`O=C(Cn1c(C(F)(F)F)nc2ccccc21)c1ccc(OC(F)F)cc1`: the NF-kB reporter worked out at 0.884 ± 0.062.
In the case of `CCN(CC)CCOCCOC(=O)C1(c2ccccc2)CCCC1` [Prestw-387], the NF-kB reporter was 0.993 ± 0.12.
On to `COCCNc1nc(SCC(=O)Nc2cccc(C(F)(F)F)c2)nc2ccccc12`, for which the NF-kB reporter stood at 0.528 ± 0.043.
`CC1(C)CC(=O)C2=C(C1)OC(N)=C(C#N)C21C(=O)Nc2ccc(Br)cc21` (configuration not stated): the NF-kB reporter was 0.955 ± 0.057.
Next, `O=c1c2ccccc2n(Cc2nc(-c3ccc(F)c(F)c3)no2)c(=O)n1C1CC1`: 0.923 ± 0.11; `C[C@H](Oc1cc(-c2cnn(C3CCNCC3)c2)cnc1N)c1c(Cl)ccc(F)c1Cl`: 0.942 ± 0.08.
On to `COc1ccc(Cl)cc1C(=O)NCCc1ccc(S(=O)(=O)NC(=O)NC2CCCCC2)cc1`, for which the NF-kB reporter amounted to 0.987 ± 0.09.
`CS(=O)(=O)NCc1cccc(Oc2ccc(F)cc2)c1`: the NF-kB reporter was determined as 0.997 ± 0.029.
As to `COc1cccc(-n2c(SCc3ccc(F)cc3)nc3c([nH]c4ccccc43)c2=O)c1`, the NF-kB reporter was determined as 0.693 ± 0.06.
Next, `CCCCSc1nnc2c(n1)OC(c1cccc(O)c1)Nc1ccc(Br)cc1-2` (configuration not stated): 0.996 ± 0.14; `Cl.Cl.Cn1cc(CNCC2CCN(c3ncc(C(=O)NO)cn3)CC2)c2ccccc21`: 2.69 ± 0.12; `O=C(NCCCCNC(=O)c1cncc(Br)c1)c1cncc(Br)c1`: 0.907 ± 0.075.
For `COC(=O)C1=CN(CC2CCCO2)C=C(C(=O)OC)C1c1cccc(F)c1` (configuration not stated) the value was 1.05 ± 0.098.
